# Test results published in PubChem BioAssay AID1645856 (Buhrlage Lab, Dana-Farber Cancer Institute and Novartis …, 2021).
# The whole screen tested about 47,000 compounds, of which about 510 (1.1%) were called active. This excerpt belongs to a sample that is enriched for actives. Values without a mark were called inactive. Cut-off read from the data, not from the text of the source: active = inhibition above about 30%; inactive = the rest.
# Target: Ubiquitin carboxyl-terminal hydrolase 10 (Homo sapiens) (UniProt Q14694)
# Sequence (Q14694 whole entry, looked up): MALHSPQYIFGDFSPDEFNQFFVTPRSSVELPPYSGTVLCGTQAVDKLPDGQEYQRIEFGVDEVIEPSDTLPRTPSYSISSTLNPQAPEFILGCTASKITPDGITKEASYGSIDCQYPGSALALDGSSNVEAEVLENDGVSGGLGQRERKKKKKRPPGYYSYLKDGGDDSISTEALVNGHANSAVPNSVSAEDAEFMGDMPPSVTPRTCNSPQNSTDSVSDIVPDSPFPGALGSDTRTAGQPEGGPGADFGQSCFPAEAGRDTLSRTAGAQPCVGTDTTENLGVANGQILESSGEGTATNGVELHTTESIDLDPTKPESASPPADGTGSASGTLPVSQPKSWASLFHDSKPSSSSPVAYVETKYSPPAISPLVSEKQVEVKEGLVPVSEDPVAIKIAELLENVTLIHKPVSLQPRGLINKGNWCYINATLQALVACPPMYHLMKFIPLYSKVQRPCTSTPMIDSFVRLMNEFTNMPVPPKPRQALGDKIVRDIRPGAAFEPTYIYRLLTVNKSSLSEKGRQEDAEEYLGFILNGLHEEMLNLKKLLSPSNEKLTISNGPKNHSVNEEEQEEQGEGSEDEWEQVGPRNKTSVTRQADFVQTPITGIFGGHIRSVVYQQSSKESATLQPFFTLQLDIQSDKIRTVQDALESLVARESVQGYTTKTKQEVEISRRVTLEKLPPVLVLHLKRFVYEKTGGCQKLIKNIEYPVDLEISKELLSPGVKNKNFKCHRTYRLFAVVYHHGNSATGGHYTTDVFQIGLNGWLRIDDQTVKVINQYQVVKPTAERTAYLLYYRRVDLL
# Assay: inhibitors of human USP10 deubiquitinase (AID 1645856)
# Conditions: purified USP10, Ub-rhodamine fluorescence, 60 min; at 20 µM; stronger effect = higher value
row,SMILES,inhibition
1,CN1Cc2cccc(C(=O)N(C)c3nc4c(s3)CCc3occc3-4)c2C1=O,-0.411%
2,Cc1ccc(CNC(=O)CC(c2ccccc2)c2ccccc2)cc1,9.59%
3,CN(c1ccc(F)cc1)c1ccc2ccc(C(=O)N3CCCC(O)C3)cn12 (stereo not given),-11.2%
4,CCOc1cccc(C2CC(=O)Nc3c2c(C)nn3-c2nncc(-c3ccc(F)cc3)n2)c1 (stereo not given),4.17%
5,CC1(C)Cc2c(c(-c3ccco3)nc3sc4c(SCCCc5ccccc5)ncnc4c23)CO1,58.4% (active)
6,COc1cc(Cl)c(NC(=O)c2cc(-c3ccccn3)n[nH]2)c(OC)c1,38% (active)
7,CC(OC(=O)c1cn(-c2ccccc2)nc1-c1cccnc1)C(=O)Nc1cccc(S(=O)(=O)N(C)C)c1 (stereo not given),-8.1%
8,COc1cccc(C(O)c2ncc(-c3ccc4ccccc4c3)[nH]2)c1 (stereo not given),-5.14%
9,Cc1c(-c2nn3c(-c4ccco4)nnc3s2)cccc1[N+](=O)[O-],50.9% (active)
10,C=C1CCC2[C@](C)(CCC[C@]2(C)C(=O)OC)[C@H]1CCc1ccoc1C[N+](C)(C)Cc1ccccc1 (stereo not given in full),-1.66%
11,CC(NC(=O)c1nc2n(n1)-c1ccccc1S(=O)(=O)N2)c1cc2ccccc2o1 (stereo not given),36.5% (active)
12,Cc1cc(C(=O)N2CCCCC2c2nncn2CC2CC2)nn1C (stereo not given),1.03%
13,CC1=C(C(=O)OCCOc2ccccc2)C(c2ccccc2OC(C)C)NC(=O)N1 (stereo not given),5.16%
14,Cc1cccc(Nc2nc(N3CCOCC3)nc3c2cnn3C)c1,-3.81%
15,O=C(c1ncccn1)N1CCCCC1c1ncc(Cc2cccc(F)c2)o1 (stereo not given),0.0694%
16,COCCNC(=O)c1cccc(C2CCCN(C(=O)Nc3ccccc3)C2)c1 (stereo not given),6.54%
17,O=C(O)C1CCCN1C1=NS(=O)(=O)c2ccccc21 (stereo not given),0.971%
18,Cc1nn(CCC(=O)Nc2ccc(C#N)cc2)c(C)c1S(=O)(=O)N1CCOCC1,7.2%
19,Cc1ccc(NC(=O)COC(=O)C2CC(=O)N(c3cccc(C)c3C)C2)cc1 (stereo not given),-7.32%
20,COc1cc(Cl)c(C)cc1Nc1ncnc2sccc12,-4.4%
21,COc1ccc2[nH]c3c(N4CCN(C5CCCCC5)CC4)ncnc3c2c1,2.49%
22,CCn1c(=O)c(C(=O)N2CCN(c3cccc(C)c3)CC2)nc2cccnc21,-3.06%

row,SMILES,inhibition
1,Cc1ccc(C2N=C(N3CCCCC3)Nc3nc(C)cc(=O)n32)cc1 (stereo not given),-10.2%
2,COc1ccc(-c2noc(-c3ccc(N(C)Cc4ccco4)nn3)n2)cc1,0.989%
3,Cc1cccc(CNC(=O)C2CCc3nc(N4CCOCC4)ncc3C2)c1 (stereo not given),-3.24%
4,CC(C)C(NS(=O)(=O)c1ccc(Cl)cc1)C(=O)OCC(=O)C12CC3CC(CC(C3)C1)C2 (stereo not given),3.82%
5,Cc1ccccc1CNC(=O)Cn1c(=O)ccn(Cc2ccc(F)cc2)c1=O,0.832%
6,Cc1cccc(-n2c3c(c(=O)[nH]c2=O)CN(Cc2ccco2)CN3)c1C,-1.97%
7,Cc1ccc(CC(=O)Nc2nnc(C3CC(=O)N(c4ccc(C)c(C)c4)C3)s2)cc1 (stereo not given),15.3%
8,O=C(NCCc1ccccc1)c1ccc2c(=O)n(Cc3ccco3)c(=O)n(Cc3cccc([N+](=O)[O-])c3)c2c1,73.1% (active)
9,Cc1ccc(N2CC(c3nnc(NC(=O)CCCc4ccccc4)s3)CC2=O)cc1 (stereo not given),8.86%
10,COc1ccc(CNC2C3=C(CCCC3)C(=O)N2CCc2ccc(Cl)cc2)cc1 (stereo not given),-0.147%
11,O=C(Cn1cc(S(=O)(=O)N2CCOCC2)ccc1=O)Nc1ccc(F)c(F)c1,2.08%
12,COc1cccc(NC(=O)COC(=O)c2ccc(OC)c(S(=O)(=O)Nc3cc(Cl)c(OC)cc3OC)c2)c1,0.441%
13,CC(C)Cc1cc(-c2nn3c(-c4ccccc4Cl)nnc3s2)n[nH]1,13.8%
14,Cc1noc(C)c1COc1cccc(C(=O)NC(C)c2cc3ccccc3o2)c1 (stereo not given),-0.528%
15,Cn1c(N2CCN(C(=O)c3ccc(F)cc3)CC2)cc(=O)n(C)c1=O,-3.62%
16,O=C(Nc1ccc(Cl)cc1F)c1cc(-c2ccccn2)n[nH]1,10.2%
17,Cc1cc(=O)n(CC(=O)NCc2ccccc2)c(N2CCCC2)n1,-2.48%
18,O=C(CNC1CCCc2ccccc21)Nc1cc(S(=O)(=O)N2CCCCC2)ccc1Cl (stereo not given),1.62%
19,O=C1c2ccccc2C2c3[nH]c4ccccc4c3C(c3ccc(F)cc3)CN12 (stereo not given),-4.15%
20,Cn1c2c(c(=O)n(C)c1=O)[C@@H]1c3c(ccc4ccccc34)OC[C@@H]1CO2,-4.17%
21,Cc1ccc(CC(=O)N2CCN(C(=O)c3cc(-c4ccccn4)n[nH]3)CC2)cc1,-1.22%
22,Cn1c(C2CCN(C(=O)Nc3ccc4c(c3)CCC4)C2)nc2cccnc21 (stereo not given),-0.116%

row,SMILES,inhibition
1,O=S1(=O)C=C(CSCCO)c2cc(Cl)ccc21,-1.29%
2,O=C(CSc1n[nH]c(-c2ccccc2Cl)n1)NCC1CCCO1 (stereo not given),-1.9%
3,COc1ccc(N2CC(c3nnc(NC(=O)CCc4ccccc4)s3)CC2=O)cc1 (stereo not given),30.4% (active)
4,O=S(=O)(c1cccc2nonc12)N1CCC(n2cccc2)CC1,-1.8%
5,Cc1ccc(N2CC(C(=O)N3CCC(C(=O)Nc4ccc(F)cc4F)CC3)CC2=O)cc1 (stereo not given),-5.34%
6,CCc1cccc(C)c1NC(=O)Cn1nc2ccc(C(=O)NCc3ccccc3)cn2c1=O,36% (active)
7,CC1CCN(C(=O)C2CCN(C(=O)c3ccc4c(c3)nnn4C3CCCC3)CC2)CC1,-0.291%
8,Cn1c(=O)c2c3c(cnc2n(C)c1=O)C(=O)CC(c1ccccc1)C3 (stereo not given),-1.08%
9,O=C(Cn1c(=O)n(Cc2ccc3c(c2)OCO3)c(=O)c2ccccc21)NCc1ccco1,25.6%
10,COc1ccc(C(O)Cc2nc3ccccc3n2Cc2ccc(Cl)cc2)cc1 (stereo not given),1.15%
11,O=C(NCCc1ccccc1)c1ccc2c(=O)nc3c(-c4ccccc4F)n[nH]n3c2c1,3.48%
12,Cc1c(S(=O)(=O)Nc2ccc(F)cc2)cc(C(=O)N2CCCCC2)n1C,1.47%
13,CCOC(=O)C1CCN(C(c2cccnc2)c2c(NC(C)=O)sc3c2CCCC3)CC1 (stereo not given),-3.05%
14,O=C(NCC1CCCCC1)C1CCN(C2=NS(=O)(=O)c3ccccc32)CC1,-1.45%
15,C=C1CCC2[C@](C)(CCC[C@]2(C)C(=O)OC)[C@H]1CCc1ccoc1/C=C/C(=O)O (stereo not given in full),46.4% (active)
16,O=C(c1ccccc1Cl)N(c1ccccn1)c1ccccn1,-2.33%
17,Cc1ccc(S(=O)(=O)N2CCCC(c3nc(-c4ccc(=O)[nH]c4)no3)C2)cc1 (stereo not given),0.0273%
18,CC(=O)N1CCc2cc(C(O)CN3CCN(c4ccccc4)CC3)ccc21 (stereo not given),1.48%
19,Cc1ccc(S(=O)(=O)N2CCCC2C(=O)N2CCN(c3cccc(Cl)c3)CC2)cc1 (stereo not given),1.5%
20,COc1ccc(/C=C(\C(=O)N(C)C2CCCCC2)n2ccccc2=O)cc1,-1.04%
21,Fc1ccccc1CSc1nnc(C2CCNCC2)o1,-2.32%
22,N#Cc1ccc(NC(=O)Nc2cccn(Cc3ccccc3F)c2=O)cc1,42.6% (active)

row,SMILES,inhibition
1,CNc1ccc(-c2noc([C@@H]3CCCN3C3CCN(C)CC3)n2)cn1,-0.38%
2,CCCCCCSc1ncnc2c1sc1nc(-c3ccccc3)c3c(c12)CC(C)(C)OC3,-3.17%
3,O=C(NCc1cccnc1N1CCCCC1)c1nc2n(n1)-c1ccccc1S(=O)(=O)N2,17.3%
4,CCOC(=O)N1CCN(Cc2nc3ccc([N+](=O)[O-])cc3c(=O)n2-c2cccc(OC)c2)CC1,-1.3%
5,CNC(=O)C1CN(C(=O)c2ccccc2F)CC12CCCC2 (stereo not given),-0.0522%
6,COC(=O)C1CCN(C(=O)CC[C@H]2CNC(=O)[C@@H]3[C@@H](CCN3Cc3ccc(C)cc3)N2C)CC1,1.61%
7,CS(=O)(=O)c1ccc(-n2cc(-c3ccncn3)cn2)cc1,-1.57%
8,COc1ccc(OC)c(NC(=O)CN2CCc3ccccc32)c1,0.258%
9,Cn1c(SCC(N)=O)nnc1-c1cc2ccccc2o1,-1.83%
10,Cc1ccc(NC(=O)CCC(=O)N(c2ccccc2)c2ccccc2)cc1Cl,11.4%
11,COc1ccc(CCNC(=O)CCCn2c(=O)c3ccccc3n(CC(=O)OCc3ccccc3)c2=O)cc1OC,12.7%
12,COc1cccc(O[C@@H]2C[C@@H](NC(=O)c3ncoc3C)[C@H](O)[C@H]2O)c1,-1.35%
13,Cc1c(C2CCN(C(=O)NCc3ccccc3)CC2)noc1N,-2.52%
14,CN1c2ccccc2O[C@@H]2CC[C@@H](NC(=O)Cn3cccn3)[C@@H](O)[C@@H]21,0.781%
15,C=C1CCC2[C@](C)(CCC[C@]2(C)C(=O)OC)[C@H]1CCc1ccoc1CNCC(=O)O (stereo not given in full),3.42%
16,CC(CN1CCOCC1)OC(=O)c1ccc(C(C)(C)C)cc1 (stereo not given),0.0972%
17,Cc1ncccc1Oc1nccnc1C1CCNCC1,0.116%
18,CCOc1ccccc1NC(=O)Cc1cccs1,1.12%
19,O=C(c1ccc(N2CCCCC2)nn1)N(Cc1ccccc1)c1ccccn1,-1.8%
